From PubChem BioAssay
G9a inh: qHTS Assay for Inhibitors of Histone Lysine Methyltransferase G9a; G9a H3K9 monomethylation, AlphaScreen, 2 h; actives 8.8% (n = 350,000); AID 504332, 2011; Potency, µM (top dose mostly 102 µM), without a hit: top-dose activity, negative = inhibition, actives largely listed as inhibitors; Histone-lysine N-methyltransferase EHMT2 (Homo sapiens), Q96KQ7; also: potency is read from the fitted curve at half-maximal effect; % is scaled to controls: 0 for no effect and ±100 for the full control effect; nearly all actives have a fitted effect of over 75% in size
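G9a (20 nM) was preincubated 15 min with compound, then reacted 2 h at room temperature with 500 nM biotin-H3K9 peptide and 20 µM SAM. Monomethyl-H3K9 detected by AlphaScreen using anti-H3K9me1 antibody.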
PI5P4Ka inh: qHTS for Inhibitors of phosphatidylinositol 5-phosphate 4-kinase (PI5P4K) | Phosphatidylinositol 5-phosphate 4-kinase type-2 alpha (Homo sapiens), P48426 | PI5P4Kalpha enzyme, ADP-Glo luminescence, 60 min; active compounds read low | max response, % | actives 1.2% (n = 330,000) | AID 652105, 2013; active = max response of -50% or lower; inconclusive = between -30% and -50%; inactive = -30% or higher; also: value at the top dose of about 77 µM; % is scaled to controls: 0 for no effect and ±100 for the full control effect
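Reactions run in 0.038 M HEPES pH 7.4, 0.28 mM EGTA, 0.1% CHAPS and 5% DMSO, with PI5P4Kalpha, substrate, compound and 5 microM ATP final, one hour at room temperature. Readout is ADP-Glo luminescence.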
BAZ2B inh: qHTS Assay for Inhibitors of BAZ2B; Potency, µM (doses to about 114 µM), for the others: at the highest dose activity change, negative = inhibition, usual class: inhibitors; AlphaScreen BAZ2B-H3K14Ac peptide displacement; actives 4.4% (n = 360,000); also: potency is read from the fitted curve at half-maximal effect; % is scaled to controls: 0 for no effect and ±100 for the full control effect; nearly all actives have a fitted effect of over 60% in size
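AlphaScreen luminescence quantifies BAZ2B engagement of H3K14Ac peptide; the protein and biotinylated peptide are both at 50 nM final, buffer PBS pH 7.4 with 0.01% Tween-20, all steps at room temperature.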
JMJD2A Tudor: qHTS Assay for Inhibitors of JMJD2A-Tudor Domain | Lysine-specific demethylase 4A (Homo sapiens), O75164 | AlphaScreen JMJD2A-Tudor / H3K4me3 peptide binding | Potency, µM (series often up to 114 µM), inactives show at the top dose activity change, negative = inhibition, usual class: inhibitors | actives 4.4% (n = 390,000) | AID 504339, 2011; also: potency is read from the fitted curve at half-maximal effect; % is scaled to controls: 0 for no effect and ±100 for the full control effect; nearly all actives have a fitted effect of over 50% in size
HP1b chromo inh: HTS for Inhibitors of HP1-beta Chromodomain Interactions with Methylated Histone Tails | AlphaScreen HP1-beta / biotin-H3K9me3 peptide binding | Potency, µM (top dose mostly 114 µM), for the others: top-dose activity change, negative = inhibition, usual class: inhibitors | Chromobox protein homolog 1 (Homo sapiens), P83916 | actives 0.56% (n = 390,000); also: potency is read from the fitted curve at half-maximal effect; nearly all actives have a fitted effect of over 70% in size
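Compound inhibition of the preformed complex between 50 nM HP1-beta and 50 nM biotinylated H3K9me3 peptide was read by AlphaScreen. Buffer was PBS pH 7.4 with 0.01% Tween-20. Incubations ran 30 min at room temperature, with 10 ug/mL donor/acceptor beads.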
PLK1 PBD block: qHTS for Inhibitors of PLK1-PDB (polo-like kinase 1 - polo-box domain): Primary Screen | Potency, µM, without a hit: max response, negative = inhibition, most hits filed as inhibitors | actives 2.8% (n = 360,000) | Serine/threonine-protein kinase PLK1 (Homo sapiens), P53350 | Plk1 PBD binding of FITC phosphopeptide, fluorescence polarization; also: potency is read from the fitted curve at half-maximal effect; series mostly up to about 57 µM; % is scaled to controls: 0 for no effect and ±100 for the full control effect; nearly all actives have a fitted effect of over 65% in size
Target sequence (P53350 whole entry, looked up, the tested form may be a part): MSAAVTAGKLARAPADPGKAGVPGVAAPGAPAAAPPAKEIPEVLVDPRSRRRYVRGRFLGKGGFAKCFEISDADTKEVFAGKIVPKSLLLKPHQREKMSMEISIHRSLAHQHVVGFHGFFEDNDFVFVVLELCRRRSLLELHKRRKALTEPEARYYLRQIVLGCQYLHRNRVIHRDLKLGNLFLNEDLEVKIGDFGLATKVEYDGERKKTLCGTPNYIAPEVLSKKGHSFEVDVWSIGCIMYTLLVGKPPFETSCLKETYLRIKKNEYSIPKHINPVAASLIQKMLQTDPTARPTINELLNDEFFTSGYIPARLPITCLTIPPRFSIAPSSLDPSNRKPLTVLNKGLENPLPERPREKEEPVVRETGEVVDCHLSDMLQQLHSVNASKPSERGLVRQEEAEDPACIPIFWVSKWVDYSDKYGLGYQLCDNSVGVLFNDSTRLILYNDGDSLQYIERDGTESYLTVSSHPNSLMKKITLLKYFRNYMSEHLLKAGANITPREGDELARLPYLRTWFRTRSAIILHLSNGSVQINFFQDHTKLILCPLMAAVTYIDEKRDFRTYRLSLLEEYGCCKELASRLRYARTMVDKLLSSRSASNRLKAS
Active calls of the source: *; ? = inconclusive; / = not tested or not shown; [ ] = remark or other dose. Only some compounds are listed: those with a hit (about 12% of all), similar ones and a draw of the others. Unless noted, calls follow the shape of the dose curve; as a rule, active = well fitted curve in the direction sought with a large enough effect; inconclusive = small, poorly fitted or top-dose-only effect, or another doubt; inactive = no such curve, though single readings can be large; an effect the other way counts as inactive or inconclusive.

SMILES	G9a inh	PI5P4Ka inh	BAZ2B inh	JMJD2A Tudor	HP1b chromo inh	PLK1 PBD block
COc1ccc(NC(=O)N2CCN(C(=O)C(Cc3ccc(F)cc3)NC(C)=O)CC2)cc1 (configuration not stated)	4%	1	2%	4%	12%	-6%
Cc1ccc(SCC(=O)Nc2ccc(S(=O)(=O)Nc3nccs3)cc2)cc1	13µM*	-19	?	-27%	-5%	-28%
c1ccc(CN=C2NN=C(c3ccccc3)CS2)cc1	40µM*	-9	?	?	-21%	-29%
COc1ccc(-c2cccc(C(=O)N3CCOCC3)c2)cc1	6%	3	-6%	-16%	12%	-5%
CC(C)c1ccccc1NC(=S)N1CCN(Cc2ccc3c(c2)OCO3)CC1	-35%	0	?	-24%	10%	-3%
O=S(=O)(O)c1cccc2cccc(Nc3ccccc3)c12	/	?	/	50µM*	16%	15µM*
O=C(C(Cc1ccccc1)n1cccc1)N1CCN(c2cccc(Cl)c2)CC1 (configuration not stated)	?	5	-34%	-18%	23%	-5%
CCC(C)NCCOc1ccc(C)cc1[N+](=O)[O-] (configuration not stated)	11µM*	-1	40µM*	0.79µM*	?	33%
CC(=O)Nc1ccccc1C	-7%[0.501 µM]	1	0%	-21%	39%	-3%
CCc1ccc(NC(=O)C(Cc2ccccc2)NS(=O)(=O)c2ccc3c(c2)c(=O)n(C)c(=O)n3C)cc1 (configuration not stated)	-30%[59 µM]	/	-17%	-22%	14%	/
CCN(CC(=O)Nc1ccc(NC(C)=O)cc1)C(=O)/C=C/c1cn(-c2ccccc2)nc1-c1cccs1	32µM*	-1	-9%	-29%	17%	2%
O=C(O)c1cc(-c2ccc(/C=N/N3C(=O)C4C5C=CC(CC5)C4C3=O)o2)ccc1Cl (configuration not stated)	-36%	1	-15%	0%	22%	-5%
O=C(NC(=S)NCc1ccccc1)c1cccnc1	9%	4	-20%	-6%	42%	-5%
Cc1ccc(-c2csc(/C(C#N)=C(\O)CN3CCN(C(=O)c4ccco4)CC3)n2)cc1	-47%[12.7 µM]	?	?	79µM*	-17%	-24%
C=CCn1c(N)c(C(=O)NCC2CCCO2)c2nc3ccccc3nc21 (configuration not stated)	41%	/	58%	45%	104%	-3%
Cc1ccc2[nH]c3c(c2c1)CN(C(=O)CN1CCN(Cc2ccc4c(c2)OCO4)CC1)CC3	?	6	-67%	50µM*	?	-12%
Cc1cc(C(=S)N2CCOCC2)c(C)n1-c1ccc(F)cc1	/	0	45µM*	-16%	33%	?
CC1(C)CC(=O)C2=C(C1)Nc1ccccc1N=C2	8.9µM*	/	-30%	/	/	/
Cc1ccc(/C(O)=C/C(=O)C(=O)NNC(=O)C(O)(c2ccccc2)c2ccccc2)cc1	-10%[59 µM]	/	50µM*	?	13%	-4%
O=[N+]([O-])c1ccc(SCCc2ccccn2)cc1	13µM*	-12	-21%	-33%	-17%	17µM*
CCOc1ccc(NC(=O)NC2CCCc3ccccc32)cc1 (configuration not stated)	46%	-2	-2%	0%	24%	7%
Cc1ccc(C(=O)NCC(c2ccc(F)cc2)N2CCOCC2)cc1S(=O)(=O)N1CCOCC1 (configuration not stated)	/	-4	/	-14%	18%	-4%
COn1c2c(c3c4nonc4ccc31)CCCC2	10µM*	/	14%	34%	103%	?
COc1cccc(OC)c1OCCOCCN1CCN(C)CC1	-4%[2.33 µM]	-2	13%	-1%	23%	1%
